Laboratory results: PubChem BioAssay AID1259397 (Fisher Drug Discovery Resource Center, 2018)
Values joined by “and” are separate entries in the source; they are usually repeats but may differ in a detail not shown here. Equal entries are not always repeated. Hit rate of the full screen: of about 130,000 compounds, about 230 (0.18%) were called active.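 Rule for the calls: active = inhibition of cGAS enzyme activity at or above 60%; inactive = the rest.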 What follows is part of a selection rich in actives, with near analogues and random picks from the rest.

Biological target: Cyclic GMP-AMP synthase (Mus musculus) (UniProt Q8C6L5)
Assay: inhibitors of Mus musculus cyclic GMP-AMP synthase, initial high-throughput assay, cell-free, RapidFire MS (AID 1259397);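 note: enzyme stimulated by 45 bp dsDNA with ATP and GTP substrates; cGAMP share of summed cGAMP plus half ATP and half GTP signals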
Settings: recombinant mouse cGAS, cGAMP by RapidFire MS; at 12.5 µM; stronger effect = higher value

Chain of Cyclic GMP-AMP synthase (Mus musculus) (Q8C6L5 whole entry, looked up): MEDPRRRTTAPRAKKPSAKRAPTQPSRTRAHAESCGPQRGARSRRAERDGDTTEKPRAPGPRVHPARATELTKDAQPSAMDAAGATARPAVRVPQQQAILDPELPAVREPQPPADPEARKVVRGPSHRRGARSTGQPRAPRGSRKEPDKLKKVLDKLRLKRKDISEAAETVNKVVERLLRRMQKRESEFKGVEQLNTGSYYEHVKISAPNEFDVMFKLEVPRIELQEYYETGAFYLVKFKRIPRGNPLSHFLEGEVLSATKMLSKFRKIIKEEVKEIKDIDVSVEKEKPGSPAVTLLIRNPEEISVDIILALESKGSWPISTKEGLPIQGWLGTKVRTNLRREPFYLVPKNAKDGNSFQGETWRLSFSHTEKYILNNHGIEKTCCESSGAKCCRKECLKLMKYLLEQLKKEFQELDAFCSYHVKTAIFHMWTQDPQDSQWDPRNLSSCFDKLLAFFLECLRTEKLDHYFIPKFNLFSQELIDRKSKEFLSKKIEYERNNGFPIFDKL

inhibition, inactive:
Cc1cccc(Nc2ncccc2C(=O)NCc2ccccn2)c1C 1.13%
O=S(=O)(NCc1ccccc1)NCc1csc(-c2cnccn2)n1 -34.7%
Cc1noc(CNC(=O)C2CC(=O)N(CC(F)(F)F)C2)n1 (stereo not drawn) 1.05%
N#Cc1ccc(C2=CSC3=NS(=O)(=O)CCN23)cc1 -8.31%
Cc1cc(C)n(CC2CCN(C(=O)C3CCN(S(C)(=O)=O)CC3)CC2)n1 -6.54%
CC1(C(=O)NCc2ccc3c(c2)OCO3)CCN1CCc1ccccc1 (stereo not drawn) -12.7%
Cn1ccnc1CN(C(=O)c1scc2c1CCCC2)C1CC1 -27.6%
Cc1ccc(C)c(CNc2cccc(C(=O)N3CCC(O)CC3)c2)c1 -8.84%
CC(C)C(NC(=O)c1ccco1)C(=O)N1CC(C)(C)C1(C)C (stereo not drawn) -1.92%
CC(C)Oc1ccc(-c2cncn2C)cc1 -19.6%
COc1ccc(NC2CCCN(c3nc(C(F)(F)F)nc(C)c3C)C2)cc1 (stereo not drawn) -21.1%
CCC(c1ccccc1)C1(O)OC(=O)c2ccccc21 (stereo not drawn) -3.91%
CCn1nc(C(=O)NNC(=O)c2c(C)noc2C)c2ccccc2c1=O -0.0832%
CCCCN(CCCC)C(=O)c1[nH]c(C)c(C(C)=O)c1C -6.21%
CCC(=O)N1CCN(c2ccc(Cl)cc2NC(=O)c2cccs2)CC1 -6.87%
CN1CCN2CCN(C(=O)c3cccc(N4CCNC4=O)c3)CC2C1=O (stereo not drawn) -13.8%
COc1ccc(C(=O)NC2CC2)cc1OC1CCN(C/C=C/c2ccccc2)CC1 -2.34%
CC(C)(C)CN(CCO)Cc1ncc(C(C)(C)C)o1 -4.58%
Cc1sc2ncn(CC(=O)c3ccc[nH]3)c(=O)c2c1C 14.3%
CCn1ccc(C(=O)NCc2cccnc2Oc2ccc(C)nc2)n1 4.9%
O=C(Nc1ccccc1Cl)C(=O)N1CCC2(CC1)C(=O)Nc1ccccc12 -33.1%
Cc1cc2nc(N(CCN3CCOCC3)C(=O)C3COc4ccccc4O3)sc2cc1C (stereo not drawn) -7.12%
CC(=O)Nc1ccc(Cl)c(C(=O)N(C)CCc2nc3ccccc3[nH]2)c1 -12.1%
CC(Nc1ncnc2sc3c(c12)CCCC3)c1ccccc1 (stereo not drawn) -2.34%
COc1ccc(OC)c(NC(=O)C(C)N2CCN(Cc3ccc(Cl)s3)CC2)c1 (stereo not drawn) -4.59%
COC(=O)c1ccc(-c2nc(CN3CCN(C(=O)c4cccc(OC)c4)CC3)c(C)o2)cc1 -3.22%
Cc1ccc(OCc2nc(C(=O)NC3CC(C)(C)NC(C)(C)C3)cs2)cc1 -17.3%
OC(c1ccc(Cl)c(F)c1)c1ncc(-c2ccccc2Cl)[nH]1 (stereo not drawn) -1.95%
FC(F)C(F)(F)C(F)(F)C(F)(F)CNCc1ccco1 6.11%
O=[N+]([O-])c1cc(S(=O)(=O)C(F)(F)F)ccc1N1CCCC1 -9.38%
CN(C(=O)c1ccc(=O)[nH]n1)C1c2ccccc2-c2ccccc21 -2.89% and -15.8%
COc1ccc(NC(C)=O)cc1S(=O)(=O)Oc1ccc2c(c1)CCC2 -14.7%
Cc1cn2c3c(=O)n(CCc4ccccc4)c(=O)n(C)c3nc2n1CCOCCO -7.78%
CCCOc1ccc(C(=O)NNC(=O)c2ccc[nH]c2=O)cc1 2.97%
CN(C)CCNc1cc(-c2n[nH]c(C(F)(F)F)n2)c2cc[nH]c2n1 -6.32%
Cc1c(C)c(C)c(C(=O)C2CCN(C(=O)CC3NC(=O)NC3=O)CC2)c(C)c1C (stereo not drawn) -1.46%
COc1ccc(CCn2c(SCCO)nc3c2c(=O)n(C)c(=O)n3C)cc1 -8.65%
COc1ccccc1OCCCOc1ccc(Cl)cc1Cl -12.4%
Cn1nnnc1SCCNC(=O)c1ccc2oc(Cc3ccccc3)nc2c1 3.65%
Cc1cnn(CC2CCN(C(=O)c3ccccc3C3CCNC3)CC2)c1 (stereo not drawn) 3.82%
CCN(Cc1ccncc1)C(=O)C1CCC(=O)N(Cc2ccccn2)C1 (stereo not drawn) -3.05%
CC(=O)NN=C1CCCc2c(C)cc(C)cc21 23.5%
CCc1ccc(NC(=O)C(C)n2cc(C(F)(F)F)ccc2=O)cc1 (stereo not drawn) -4.23%
N#Cc1cccc(CN2CCN3C(C(=O)NCCCc4ccccc4)=COC3=NC2=O)c1 -8.68%
COc1ccc(NC(=O)CCC2CCN(Cc3ccc(SC)cc3)CC2)c(OC)c1 -5.25%
CSCc1ccc(C(=O)N2CCCC(C(=O)c3ccc4c(c3)OCO4)C2)o1 (stereo not drawn) -4.82%
CN=c1scc(-c2ccc(Br)cc2)n1N=Cc1cc(OC)c(OC)c(OC)c1 -11.7%
Cc1c(C(=O)NCc2cccs2)sc(=O)n1Cc1ccccc1C(F)(F)F -4.53%
O=C(NCCc1ccccc1)C1=COC2=NC(=O)N(Cc3ccccc3C(F)(F)F)CCN12 -9.37%
CN(C)c1ccc(N2CC(=O)C(c3nc(-c4cccc(Cl)c4)cs3)C2=N)cc1 (stereo not drawn) -4.69%
C=CCN(CC=C)C(=O)CSc1nc2scc(-c3ccc(F)cc3)c2c(=O)n1C 11.1%
Cc1cccc[n+]1CC(=O)C12CC3CC(CC(C3)C1)C2 -6.75%
CC1(C(=O)NS(=O)(=O)c2cccc(OC(F)F)c2)CCN1C(=O)COc1ccc(Cl)cc1 (stereo not drawn) -4.55%
C=CCSc1nc2ccccc2n1CCO -7.69%
O=C(CCn1c(=O)oc2cc(Cl)ccc21)N1CCN(c2ccccc2Cl)CC1 -7.84%
CN(Cc1ccc(Br)s1)C(=O)CSCc1ccc(C#N)cc1 7.87%
Cc1[nH]n2c(=O)c3c(nc2c1-c1cccc2ccccc12)CCCC3 1.14%
O=C1CN(c2ccc(NC(=O)c3ccc4c(c3)COC4)cc2)CCN1 -2.78%
